Data: PubChem BioAssay (Tox21)
Results filed as inconclusive are left out. The source made the active and inactive calls. Unless noted, calls come from the whole dose curve; as a rule, active = well fitted curve in the direction sought with a large enough effect in the repeat runs; inconclusive = weak or mixed curves; inactive = no such curve, though single readings can be large; an effect the other way counts as inactive or inconclusive.

Assays:
[1] = A CellTox Green Cytotoxicity Assay to monitor cytotoxicity in HEK293 cells - 16 hour (AID 1224888); note: nearly all actives have a fitted effect of over 35% in size
How it was run: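 Fluorescence intensity, read at 0, 8, 16, 24, 32 and 40 h of compound treatment, reflected dye binding to DNA of dead HEK293 cells; compounds (23 nL, DMSO) were added 5 h after plating cells with reagent.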

[2] = qHTS RealTime-Glo MT Cell Viability Assay in HepG2 cells - 0 hour (AID 1224889); note: nearly all actives have a fitted effect of over 50% in size
How it was run: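 qHTS, HepG2, 600 cells/well, RealTime-Glo (NanoLuc + prosubstrate) added with cells; 5 h preincubation; DMSO compound addition; 37 C; luminescence at 0/8/16/24/32/40 h.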

[3] = A CellTox Green Cytotoxicity Assay to monitor cytotoxicity in HepG2 cells - 8 hour (AID 1224890); note: nearly all actives have a fitted effect of over 45% in size
How it was run: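 Using 1536-well format, dye-containing HepG2 suspension was seeded, allowed 5 h at 37 C/5% CO2, dosed by pintool with compounds, positive and negative controls, and imaged for fluorescence across 40 h.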

[4] = qHTS assay to identify small molecule antagonists of the estrogen receptor alpha (ER-alpha) signaling pathway using the BG1 cell line in the presence of 0.1 nM 17-beta-estradiol - cell viability counter screen (AID 1259241); note: nearly all actives have a fitted effect of over 40% in size
How it was run: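 VM7Luc4E2 cells (endogenous ER-alpha, 4×ERE-luciferase), hormone-starved 5 days in charcoal-stripped FBS, were treated with compounds plus 0.1 nM 17beta-estradiol for 22 hr at 37C; viability read in same wells as CellTiter-Fluor live-cell protease fluorescence.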

[5] = qHTS assay to identify small molecule antagonists of the androgen receptor (AR) signaling pathway using the MDA cell line in the presence of 0.5 nM R1881 - cell viability counter screen (AID 1259242); note: nearly all actives have a fitted effect of over 45% in size
How it was run: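 Viability of MDA-kb2 cells was multiplexed with the luciferase AR readout; after 16 hr with compounds and R1881 at 0.5 nM final, CellTiter-Fluor fluorescence was recorded.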

[6] = target: Estrogen receptor (Homo sapiens) (UniProt P03372); assay: qHTS assay to identify small molecule antagonists of the estrogen receptor alpha (ER-alpha) signaling pathway using the BG1 cell line in the presence of 0.1 nM 17-beta-estradiol (AID 1259244); note: nearly all actives have a fitted effect of over 50% in size
How it was run: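 Estradiol at 0.1 nM (final) stimulates the endogenous ER-alpha of VM7Luc4E2 cells carrying an ERE-driven luciferase; compounds are co-incubated 22 h at 37C and luciferase output quantified by luminescence.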

[7] = qHTS assay to identify small molecule phospholipidosis (PLD) inducers (AID 1259344; active = well fitted curve in the direction sought with a large enough effect; an effect the other way counts as inactive or inconclusive)
How it was run: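 HepG2 cells grown on collagen I take up LipidTOX Red while exposed to compound for 24 h; after fixation they are imaged at 20x and pit metrics are extracted.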

[8] = qHTS assay to identify small molecule HDAC inhibitors (AID 1259364);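 note: wild-type HCT-116 cells with endogenous class I/II HDAC activity; top concentration of the series differs between compounds; nearly all actives have a fitted effect of over 45% in size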
How it was run: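 Read-out: luminescence of HDAC-Glo I/II reagent, 30 min RT, reflecting class I/II deacetylase activity in whole HCT-116 cells pre-exposed 2 h to DMSO-dissolved compounds.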

[9] = qHTS assay to identify small molecule HDAC inhibitors - cell viability counter screen (AID 1259365); note: series mostly up to about 92 µM; nearly all actives have a fitted effect of over 50% in size
How it was run: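 Wild-type HCT-116 cells were seeded at 1,500 per well, incubated overnight at 37 C, then exposed to compounds in DMSO for 2hr. Viability was read by CellTiter-Glo luminescence after 30min at room temperature.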

[10] = qHTS assay to identify small molecule agonists of the sonic hedgehog signaling (Shh) pathway - cell viability counter screen (AID 1259366); note: nearly all actives have a fitted effect of over 50% in size
How it was run: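 NIH/3T3-derived 3T3 Gli1-Luc cells (stable Gli1-responsive firefly luciferase reporter) were seeded, rested 4 hr at 37 C/5% CO2, then exposed to compounds in DMSO for 24 hr; viability was read by CellTiter-Fluor fluorescence in the same wells.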

[11] = qHTS assay to identify small molecule antagonists of the sonic hedgehog signaling (Shh) pathway - cell viability counter screen (AID 1259367); note: nearly all actives have a fitted effect of over 55% in size
How it was run: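 After a 4 hr settling period, 3T3 Gli1-Luc cells were treated with DMSO-dissolved chemicals and conditioned medium, kept 24 hr at 37C in 5% CO2, and assayed for viability by CellTiter-Fluor fluorescence following 1 hr reagent incubation.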

[12] = qHTS assay to identify small molecule agonists of the sonic hedgehog signaling (Shh) pathway (AID 1259368; calls by dose curve; note: series mostly up to about 92 µM; nearly all actives have a fitted effect of over 15% in size)
How it was run: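 A Gli1 transcriptional response element controlled firefly luciferase in 3T3Gli1-Luc cells. Compounds and a positive control were added 4 hr after plating, and cells were incubated a further 24 hr at 37 C before luminescence detection.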

[13] = qHTS assay to identify small molecule antagonists of the sonic hedgehog signaling (Shh) pathway (AID 1259369; calls by dose curve; note: nearly all actives have a fitted effect of over 45% in size)
How it was run: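 For antagonist detection, the reporter line received test compounds together with conditioned medium, incubated 24hr at 37 C, 5% CO2, then luminescence was recorded following 30min room-temperature luciferase reagent incubation.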

[14] = target: Estrogen receptor beta (Homo sapiens) (UniProt Q92731); assay: qHTS assay to identify small molecule agonists of the estrogen receptor beta (ER-beta) signaling pathway (AID 1259377; active = well fitted activation curve with a large enough effect in the signal ratio in the repeat runs, not every such curve was filed as active; the % refers to the signal ratio; note: potency is the fitted concentration of half-maximal effect)
How it was run: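 ER-beta-UAS-bla HEK293T (GripTite) cells carrying a UAS-driven beta-lactamase reporter, in medium with 2% charcoal-stripped FBS, were exposed to compounds for 16 hr at 37C; LiveBLAzer B/G FRET substrate was then added and fluorescence read after 2 hours at room temperature.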

[15] = target: Estrogen receptor beta (Homo sapiens) (UniProt Q92731); assay: qHTS assay to identify small molecule antagonists of the estrogen receptor beta (ER-beta) signaling pathway (AID 1259378; active = well fitted inhibition curve with a large enough effect in the signal ratio in the repeat runs, not every such curve was filed as active; the % refers to the signal ratio)
How it was run: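 ER-beta-UAS-bla HEK293T (GripTite) cells in 2% charcoal-stripped FBS medium were preincubated 6 hr at 37C, dosed with compound, then stimulated with 1 nM E2 (final) for 16 hr; beta-lactamase reporter read by B/G FRET fluorescence after 2 hr substrate loading.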

[16] = qHTS assay to identify small molecule agonists of the androgen receptor (AR) signaling pathway in the presence of an antagonist - cell viability counter screen (AID 1259379);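 note: MDA-kb2 human breast cancer cells carrying an MMTV luciferase reporter; series mostly up to about 92 µM; nearly all actives have a fitted effect of over 25% in size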
How it was run: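 Seed MDA-kb2 at 3,000 cells/well; incubate 5 hr, 37C, 0% CO2. Add nilutamide to 3.0uM final, then pin compounds at 15 concentrations. Incubate 16 hr. Add CellTiter-Fluor at 15 hr, read fluorescence after 1 hr.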

[17] = qHTS assay to identify small molecule agonists of the estrogen receptor beta (ER-beta) signaling pathway - cell viability counter screen (AID 1259380); note: nearly all actives have a fitted effect of over 30% in size
How it was run: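 CellTiter-Glo read, 30 min RT, same wells as bla assay; cells ER-beta-UAS-bla HEK293T; 16 hr compound, 37C; medium 2% charcoal-stripped FBS.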

[18] = qHTS assay to identify small molecule antagonists of the estrogen receptor beta (ER-beta) signaling pathway - cell viability counter screen (AID 1259382); note: series mostly up to about 92 µM; nearly all actives have a fitted effect of over 55% in size
How it was run: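 In this multiplexed counter screen, cells were seeded at 2,000 per well in medium with 2% charcoal-stripped FBS and incubated 6 hr before compound and 1nM final E2 were added. Sixteen hours later, ATP-based luminescence reported viability.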

[19] = target: Androgen receptor (Homo sapiens) (UniProt P10275); assay: qHTS assay to identify small molecule antagonists of the androgen receptor (AR) signaling pathway using the MDA cell line in the presence of 0.5 nM R1881 (AID 1259243); note: nearly all actives have a fitted effect of over 50% in size; note: potency is the fitted concentration of half-maximal effect
How it was run: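 Reporter cells cultured without CO2 receive test chemicals, then 0.5 nM R1881 final; after 16 hr at 37C, ONE-Glo is added and light output recorded.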

[20] = target: Androgen receptor (Homo sapiens) (UniProt P10275); assay: qHTS assay to identify small molecule agonists of the androgen receptor (AR) signaling pathway in the presence of an antagonist (AID 1259381; calls by dose curve; note: nearly all actives have a fitted effect of over 15% in size)
How it was run: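 Test compounds at 15 concentrations were incubated for 16hr with MDA-kb2 reporter cells in presence of 3.0uM nilutamide (final). Signal: ONE-Glo luciferase luminescence.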
% is set by controls: 0 for no effect and ±100 for the full control effect.

Sequence of Androgen receptor (Homo sapiens) (P10275 whole entry, looked up): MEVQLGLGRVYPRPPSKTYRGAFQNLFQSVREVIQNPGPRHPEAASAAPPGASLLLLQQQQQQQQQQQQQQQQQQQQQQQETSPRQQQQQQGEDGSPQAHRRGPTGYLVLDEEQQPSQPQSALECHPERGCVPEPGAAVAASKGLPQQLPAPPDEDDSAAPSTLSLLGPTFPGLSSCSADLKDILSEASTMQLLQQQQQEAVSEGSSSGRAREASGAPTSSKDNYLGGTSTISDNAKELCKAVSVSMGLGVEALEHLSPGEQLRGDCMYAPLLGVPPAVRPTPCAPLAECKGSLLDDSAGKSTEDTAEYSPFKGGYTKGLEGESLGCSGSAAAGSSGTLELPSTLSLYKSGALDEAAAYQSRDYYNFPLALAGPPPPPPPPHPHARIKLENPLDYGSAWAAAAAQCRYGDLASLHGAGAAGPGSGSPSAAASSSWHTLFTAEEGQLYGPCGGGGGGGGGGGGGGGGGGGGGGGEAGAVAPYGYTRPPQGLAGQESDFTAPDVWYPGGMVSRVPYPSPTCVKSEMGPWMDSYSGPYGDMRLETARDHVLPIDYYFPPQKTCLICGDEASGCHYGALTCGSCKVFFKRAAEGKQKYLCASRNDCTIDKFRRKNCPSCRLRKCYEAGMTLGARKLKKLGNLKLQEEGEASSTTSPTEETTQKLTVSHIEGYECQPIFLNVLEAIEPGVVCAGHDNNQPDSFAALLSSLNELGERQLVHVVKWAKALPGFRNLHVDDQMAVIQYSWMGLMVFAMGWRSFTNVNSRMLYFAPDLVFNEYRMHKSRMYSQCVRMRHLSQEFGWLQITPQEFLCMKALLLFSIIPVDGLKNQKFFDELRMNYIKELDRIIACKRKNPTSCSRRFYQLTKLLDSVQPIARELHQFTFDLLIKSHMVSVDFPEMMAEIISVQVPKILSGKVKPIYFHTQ
Sequence of Estrogen receptor beta (Homo sapiens) (Q92731 whole entry, looked up): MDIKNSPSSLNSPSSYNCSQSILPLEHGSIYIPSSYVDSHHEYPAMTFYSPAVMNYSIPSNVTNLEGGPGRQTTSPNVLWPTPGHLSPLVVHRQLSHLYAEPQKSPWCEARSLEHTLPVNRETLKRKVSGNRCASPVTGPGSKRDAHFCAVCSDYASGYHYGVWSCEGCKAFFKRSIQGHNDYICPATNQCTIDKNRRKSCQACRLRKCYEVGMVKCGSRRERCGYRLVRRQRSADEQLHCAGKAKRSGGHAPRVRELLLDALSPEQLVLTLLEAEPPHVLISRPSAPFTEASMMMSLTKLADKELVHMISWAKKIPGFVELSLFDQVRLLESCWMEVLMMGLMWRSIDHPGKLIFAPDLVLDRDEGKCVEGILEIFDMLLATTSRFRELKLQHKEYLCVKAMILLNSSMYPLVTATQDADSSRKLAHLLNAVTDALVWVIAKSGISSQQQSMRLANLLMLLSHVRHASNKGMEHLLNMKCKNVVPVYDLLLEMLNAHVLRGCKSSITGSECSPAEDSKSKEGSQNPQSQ
Sequence of Estrogen receptor (Homo sapiens) (P03372 whole entry, looked up): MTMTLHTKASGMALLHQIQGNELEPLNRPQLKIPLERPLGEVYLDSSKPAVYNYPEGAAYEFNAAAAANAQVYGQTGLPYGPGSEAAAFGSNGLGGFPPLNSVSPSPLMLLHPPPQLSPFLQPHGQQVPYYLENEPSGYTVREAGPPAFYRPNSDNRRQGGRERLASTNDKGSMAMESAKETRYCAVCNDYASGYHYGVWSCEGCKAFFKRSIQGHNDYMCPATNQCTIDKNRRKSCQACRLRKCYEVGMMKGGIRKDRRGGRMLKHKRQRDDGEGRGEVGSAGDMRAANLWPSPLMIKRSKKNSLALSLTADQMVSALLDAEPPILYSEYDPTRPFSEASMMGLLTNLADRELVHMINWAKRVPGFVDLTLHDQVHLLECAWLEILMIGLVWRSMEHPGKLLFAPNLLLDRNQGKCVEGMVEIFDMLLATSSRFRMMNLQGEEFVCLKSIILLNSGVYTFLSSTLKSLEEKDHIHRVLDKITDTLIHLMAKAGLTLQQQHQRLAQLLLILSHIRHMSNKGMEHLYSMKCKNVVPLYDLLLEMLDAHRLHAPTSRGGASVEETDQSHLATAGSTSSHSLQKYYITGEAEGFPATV

CC[C@@]1(c2ccccc2)NC(=O)N(C)C1=O
inactive: Potency [1] | Potency [2] | Potency [3] | outcome [4] | outcome [5] | outcome [6] | Potency [7] | Potency [8] | outcome [9] | outcome [10] | outcome [11] | outcome [12] | Potency [13] | Potency [14] | outcome [15] | outcome [16] | Potency [17] | outcome [18]

CC1(C)S[C@@H]2[C@H](NC(=O)Cc3ccccc3)C(=O)N2[C@H]1C(=O)O (tested in a mixture with another compound)
inactive: Potency [1] | Potency [2] | Potency [3] | outcome [4] | outcome [5] | outcome [6] | Potency [7] | Potency [8] | outcome [9] | outcome [10] | outcome [11] | outcome [12] | Potency [13] | Potency [14] | outcome [15] | outcome [16] | Potency [17] | outcome [18]

CN1C(CCl)Nc2cc(Cl)c(S(N)(=O)=O)cc2S1(=O)=O (configuration not stated)
inactive: Potency [1] | Potency [2] | Potency [3] | outcome [4] | outcome [5] | outcome [6] | Potency [7] | Potency [8] | outcome [9] | outcome [10] | outcome [11] | outcome [12] | Potency [13] | Potency [14] | outcome [15] | outcome [16] | Potency [17] | outcome [18]

N#Cc1ccccc1C#N
inactive: Potency [1] | Potency [2] | Potency [3] | outcome [4] | outcome [5] | Potency [19] | outcome [6] | Potency [8] | outcome [9] | outcome [10] | outcome [11] | outcome [12] | Potency [13] | outcome [16] | Potency [17] | outcome [20] | outcome [18]

O=C1c2ccccc2C(=O)N1CO
inactive: Potency [1] | Potency [2] | Potency [3] | outcome [4] | outcome [5] | Potency [19] | outcome [6] | Potency [8] | outcome [9] | outcome [10] | outcome [11] | outcome [12] | Potency [13] | Potency [14] | outcome [15] | outcome [16] | Potency [17] | outcome [20] | outcome [18]

CC/C=C\CCOC(=O)c1ccccc1
inactive: Potency [1] | Potency [2] | Potency [3] | outcome [4] | outcome [5] | Potency [19] | outcome [6] | outcome [9] | outcome [10] | outcome [11] | Potency [13] | outcome [16] | Potency [17] | outcome [20] | outcome [18]

CN(C)c1cc(NC(=O)CNC(C)(C)C)c(O)c2c1C[C@H]1C[C@H]3[C@H](N(C)C)C(=O)C(C(N)=O)=C(O)[C@@]3(O)C(=O)C1=C2O
inactive: Potency [1] | Potency [2] | Potency [3] | outcome [4] | outcome [5] | Potency [19] | outcome [6] | Potency [7] | outcome [9] | outcome [10] | outcome [11] | outcome [12] | Potency [13] | Potency [14] | outcome [15] | outcome [16] | Potency [17] | outcome [20] | outcome [18]

COCc1nnc(-c2ccc[n+]([O-])c2)n1-c1c(Cl)c(Cl)cc2[nH]c(=O)c(=O)[nH]c12
inactive: Potency [1] | Potency [2] | Potency [3] | outcome [4] | outcome [5] | Potency [19] | outcome [6] | Potency [8] | outcome [9] | outcome [10] | outcome [11] | Potency [13] | outcome [15] | outcome [16] | Potency [17] | outcome [20] | outcome [18]

Nc1ccc(C(=O)NCC(=O)O)cc1
inactive: Potency [1] | Potency [2] | Potency [3] | outcome [4] | outcome [5] | outcome [6] | Potency [7] | Potency [8] | outcome [9] | outcome [10] | outcome [11] | outcome [12] | Potency [13] | Potency [14] | outcome [16] | Potency [17] | outcome [18]

CC(=O)O[C@@H]1CC2C3CCc4cc(OC(=O)c5ccccc5)ccc4C3CCC2(C)[C@H]1OC(C)=O (some centres not stated)
active: Potency [19] 10.6 µM | Potency [14] 0.0133 µM
inactive: Potency [1] | Potency [2] | Potency [3] | outcome [4] | outcome [5] | outcome [6] | Potency [8] | outcome [9] | outcome [10] | outcome [11] | outcome [12] | Potency [13] | outcome [16] | outcome [20] | outcome [18]

N#CC1(N)CCCCC1
inactive: Potency [1] | Potency [2] | Potency [3] | outcome [4] | outcome [5] | outcome [6] | Potency [8] | outcome [9] | outcome [10] | outcome [11] | outcome [12] | Potency [13] | Potency [14] | outcome [15] | outcome [16] | Potency [17] | outcome [18]

C=CCCCCCCCCCCCCCC
inactive: activity change [1] -0.657% [at 15.8 µM, hits give high values] | activity change, negative = cytotoxicity [2] 10.7% [at 15.8 µM] | cytotoxicity increase [3] 8.14% [at 15.8 µM] | activity change, negative = cytotoxicity [4] 0.733% [at 19 µM] | viability change, negative = cytotoxic [5] 1.94% [at 19 µM] | activity change, negative = inhibition [6] -1.96% [at 19 µM] | activity change, negative = inhibition [8] 0.0889% [at 19 µM] | activity change, negative = cytotoxicity [9] 1.69% [at 19 µM] | viability change, negative = cytotoxic [10] -2.14% [at 19 µM] | viability change, negative = cytotoxic [11] -0.0329% [at 19 µM] | activity change [12] -0.591% [at 18.9 µM] | activity change, negative = inhibition [13] 8.65% [at 19 µM] | activation [14] 1.28% [at 19 µM] | activity, negative = inhibition [15] 2.19% [at 19 µM] | activity change, negative = cytotoxicity [16] -2.34% [at 19 µM] | activity change, negative = cytotoxicity [17] 1.12% [at 19 µM] | activity change, negative = cytotoxicity [18] -6.85% [at 19 µM]

Cc1ccccc1OCC(=O)O
inactive: Potency [1] | Potency [2] | Potency [3] | outcome [4] | outcome [5] | outcome [6] | Potency [8] | outcome [9] | outcome [10] | outcome [11] | outcome [12] | Potency [13] | Potency [14] | outcome [15] | outcome [16] | Potency [17] | outcome [18]

Clc1cc(Cl)c(Cl)c(Cl)c1Cl
inactive: Potency [1] | Potency [2] | Potency [3] | outcome [4] | outcome [5] | outcome [6] | Potency [8] | outcome [9] | outcome [10] | outcome [11] | outcome [12] | Potency [13] | Potency [14] | outcome [15] | outcome [16] | Potency [17]
